# B1: 16 (nucleosome)
# DNA 1: ATCCTGGAGAATCCCGGTTCAAGGCCAGCTCAATTGGTCGTAGACAGCTCTAGCACCGCTTAAACGCACGTACGCGCTGTCCCCCGCGTTTTAACCGCCAAGGGGATTACTCCCTAGTCTCCAGGCACGTGTCAGATATATACATCCTGTGAT
# DNA 2: ATCACAGGATGTATATATCTGACACGTGCCTGGAGACTAGGGAGTAATCCCCTTGGCGGTTAAAACGCGGGGGACAGCGCGTACGTGCGTTTAAGCGGTGCTAGAGCTGTCTACGACCAATTGAGCTGGCCTTGAACCGGGATTCTCCAGGAT
# modifications: reconstituted with mouse histones H2A, H2B, H3.3 and H4
# B2: 21 (nucleosome)
# DNA 1: ATCCTGGAGAATCCCGGTGCCGATCAAGGCCAATTGGTCGTAGACAGCTCTAGCACCGCTTAAACGCACGTACGCGCTGTCCCCCGCGTTTTAACCGCCAAGGGGATTACTCCCTAGTCTCCAGGCACGTGTCAGATATATACATCCTGTGAT
# DNA 2: ATCACAGGATGTATATATCTGACACGTGCCTGGAGACTAGGGAGTAATCCCCTTGGCGGTTAAAACGCGGGGGACAGCGCGTACGTGCGTTTAAGCGGTGCTAGAGCTGTCTACGACCAATTGGCCTTGATCGGCACCGGGATTCTCCAGGAT
# modifications: reconstituted with mouse histones H2A, H2B, H3.3 and H4
# B3: 22 (nucleosome)
# DNA 1: ATCCTGGAGAATCCCGGTGCCGAGTCAAGGCCATTGGTCGTAGACAGCTCTAGCACCGCTTAAACGCACGTACGCGCTGTCCCCCGCGTTTTAACCGCCAAGGGGATTACTCCCTAGTCTCCAGGCACGTGTCAGATATATACATCCTGTGAT
# DNA 2: ATCACAGGATGTATATATCTGACACGTGCCTGGAGACTAGGGAGTAATCCCCTTGGCGGTTAAAACGCGGGGGACAGCGCGTACGTGCGTTTAAGCGGTGCTAGAGCTGTCTACGACCAATGGCCTTGACTCGGCACCGGGATTCTCCAGGAT
# modifications: reconstituted with mouse histones H2A, H2B, H3.3 and H4
# B4: 20 (nucleosome)
# DNA 1: ATCCTGGAGAATCCCGGTGCCGTCAAGGCCAAATTGGTCGTAGACAGCTCTAGCACCGCTTAAACGCACGTACGCGCTGTCCCCCGCGTTTTAACCGCCAAGGGGATTACTCCCTAGTCTCCAGGCACGTGTCAGATATATACATCCTGTGAT
# DNA 2: ATCACAGGATGTATATATCTGACACGTGCCTGGAGACTAGGGAGTAATCCCCTTGGCGGTTAAAACGCGGGGGACAGCGCGTACGTGCGTTTAAGCGGTGCTAGAGCTGTCTACGACCAATTTGGCCTTGACGGCACCGGGATTCTCCAGGAT
# modifications: reconstituted with mouse histones H2A, H2B, H3.3 and H4
# B5: 18 (nucleosome)
# DNA 1: ATCCTGGAGAATCCCGGTGCTCAAGGCCATCAATTGGTCGTAGACAGCTCTAGCACCGCTTAAACGCACGTACGCGCTGTCCCCCGCGTTTTAACCGCCAAGGGGATTACTCCCTAGTCTCCAGGCACGTGTCAGATATATACATCCTGTGAT
# DNA 2: ATCACAGGATGTATATATCTGACACGTGCCTGGAGACTAGGGAGTAATCCCCTTGGCGGTTAAAACGCGGGGGACAGCGCGTACGTGCGTTTAAGCGGTGCTAGAGCTGTCTACGACCAATTGATGGCCTTGAGCACCGGGATTCTCCAGGAT
# modifications: reconstituted with mouse histones H2A, H2B, H3.3 and H4
# B6: 19 (nucleosome)
# DNA 1: ATCCTGGAGAATCCCGGTGCCTCAAGGCCACAATTGGTCGTAGACAGCTCTAGCACCGCTTAAACGCACGTACGCGCTGTCCCCCGCGTTTTAACCGCCAAGGGGATTACTCCCTAGTCTCCAGGCACGTGTCAGATATATACATCCTGTGAT
# DNA 2: ATCACAGGATGTATATATCTGACACGTGCCTGGAGACTAGGGAGTAATCCCCTTGGCGGTTAAAACGCGGGGGACAGCGCGTACGTGCGTTTAAGCGGTGCTAGAGCTGTCTACGACCAATTGTGGCCTTGAGGCACCGGGATTCTCCAGGAT
# modifications: reconstituted with mouse histones H2A, H2B, H3.3 and H4
# B7: 134 (nucleosome)
# DNA 1: ATCCTGGAGAATCCCGGTGCCGAGGCCGCTCAATTGGTCGTAGACAGCTCTAGCACCGCTTAAACGCACGTACGCGCTGTCCCCCGCGTTTTAACCGCCAAGGGGATTACTCCCTAGTCTCCAGGCACGTGTCAGATCAAGGCCACCTGTGAT
# DNA 2: ATCACAGGTGGCCTTGATCTGACACGTGCCTGGAGACTAGGGAGTAATCCCCTTGGCGGTTAAAACGCGGGGGACAGCGCGTACGTGCGTTTAAGCGGTGCTAGAGCTGTCTACGACCAATTGAGCGGCCTCGGCACCGGGATTCTCCAGGAT
# modifications: reconstituted with mouse histones H2A, H2B, H3.3 and H4
# B8: 139 (nucleosome)
# DNA 1: ATCCTGGAGAATCCCGGTGCCGAGGCCGCTCAATTGGTCGTAGACAGCTCTAGCACCGCTTAAACGCACGTACGCGCTGTCCCCCGCGTTTTAACCGCCAAGGGGATTACTCCCTAGTCTCCAGGCACGTGTCAGATATATTCAAGGCCAGAT
# DNA 2: ATCTGGCCTTGAATATATCTGACACGTGCCTGGAGACTAGGGAGTAATCCCCTTGGCGGTTAAAACGCGGGGGACAGCGCGTACGTGCGTTTAAGCGGTGCTAGAGCTGTCTACGACCAATTGAGCGGCCTCGGCACCGGGATTCTCCAGGAT
# modifications: reconstituted with mouse histones H2A, H2B, H3.3 and H4
# B9: 138 (nucleosome)
# DNA 1: ATCCTGGAGAATCCCGGTGCCGAGGCCGCTCAATTGGTCGTAGACAGCTCTAGCACCGCTTAAACGCACGTACGCGCTGTCCCCCGCGTTTTAACCGCCAAGGGGATTACTCCCTAGTCTCCAGGCACGTGTCAGATATATCAAGGCCATGAT
# DNA 2: ATCATGGCCTTGATATATCTGACACGTGCCTGGAGACTAGGGAGTAATCCCCTTGGCGGTTAAAACGCGGGGGACAGCGCGTACGTGCGTTTAAGCGGTGCTAGAGCTGTCTACGACCAATTGAGCGGCCTCGGCACCGGGATTCTCCAGGAT
# modifications: reconstituted with mouse histones H2A, H2B, H3.3 and H4
# B10: 135 (nucleosome)
# DNA 1: ATCCTGGAGAATCCCGGTGCCGAGGCCGCTCAATTGGTCGTAGACAGCTCTAGCACCGCTTAAACGCACGTACGCGCTGTCCCCCGCGTTTTAACCGCCAAGGGGATTACTCCCTAGTCTCCAGGCACGTGTCAGATTCAAGGCCACTGTGAT
# DNA 2: ATCACAGTGGCCTTGAATCTGACACGTGCCTGGAGACTAGGGAGTAATCCCCTTGGCGGTTAAAACGCGGGGGACAGCGCGTACGTGCGTTTAAGCGGTGCTAGAGCTGTCTACGACCAATTGAGCGGCCTCGGCACCGGGATTCTCCAGGAT
# modifications: reconstituted with mouse histones H2A, H2B, H3.3 and H4
# B11: 17 (nucleosome)
# DNA 1: ATCCTGGAGAATCCCGGTGTCAAGGCCACTCAATTGGTCGTAGACAGCTCTAGCACCGCTTAAACGCACGTACGCGCTGTCCCCCGCGTTTTAACCGCCAAGGGGATTACTCCCTAGTCTCCAGGCACGTGTCAGATATATACATCCTGTGAT
# DNA 2: ATCACAGGATGTATATATCTGACACGTGCCTGGAGACTAGGGAGTAATCCCCTTGGCGGTTAAAACGCGGGGGACAGCGCGTACGTGCGTTTAAGCGGTGCTAGAGCTGTCTACGACCAATTGAGTGGCCTTGACACCGGGATTCTCCAGGAT
# modifications: reconstituted with mouse histones H2A, H2B, H3.3 and H4
# B12: 137 (nucleosome)
# DNA 1: ATCCTGGAGAATCCCGGTGCCGAGGCCGCTCAATTGGTCGTAGACAGCTCTAGCACCGCTTAAACGCACGTACGCGCTGTCCCCCGCGTTTTAACCGCCAAGGGGATTACTCCCTAGTCTCCAGGCACGTGTCAGATATTCAAGGCCAGTGAT
# DNA 2: ATCACTGGCCTTGAATATCTGACACGTGCCTGGAGACTAGGGAGTAATCCCCTTGGCGGTTAAAACGCGGGGGACAGCGCGTACGTGCGTTTAAGCGGTGCTAGAGCTGTCTACGACCAATTGAGCGGCCTCGGCACCGGGATTCTCCAGGAT
# modifications: reconstituted with mouse histones H2A, H2B, H3.3 and H4
# B13: 23 (nucleosome)
# DNA 1: ATCCTGGAGAATCCCGGTGCCGAGGTCAAGGCCATGGTCGTAGACAGCTCTAGCACCGCTTAAACGCACGTACGCGCTGTCCCCCGCGTTTTAACCGCCAAGGGGATTACTCCCTAGTCTCCAGGCACGTGTCAGATATATACATCCTGTGAT
# DNA 2: ATCACAGGATGTATATATCTGACACGTGCCTGGAGACTAGGGAGTAATCCCCTTGGCGGTTAAAACGCGGGGGACAGCGCGTACGTGCGTTTAAGCGGTGCTAGAGCTGTCTACGACCATGGCCTTGACCTCGGCACCGGGATTCTCCAGGAT
# modifications: reconstituted with mouse histones H2A, H2B, H3.3 and H4
# B14: 24 (nucleosome)
# DNA 1: ATCCTGGAGAATCCCGGTGCCGAGGCTCAAGGCCAGGTCGTAGACAGCTCTAGCACCGCTTAAACGCACGTACGCGCTGTCCCCCGCGTTTTAACCGCCAAGGGGATTACTCCCTAGTCTCCAGGCACGTGTCAGATATATACATCCTGTGAT
# DNA 2: ATCACAGGATGTATATATCTGACACGTGCCTGGAGACTAGGGAGTAATCCCCTTGGCGGTTAAAACGCGGGGGACAGCGCGTACGTGCGTTTAAGCGGTGCTAGAGCTGTCTACGACCTGGCCTTGAGCCTCGGCACCGGGATTCTCCAGGAT
# modifications: reconstituted with mouse histones H2A, H2B, H3.3 and H4
# B15: 3 (nucleosome)
# DNA 1: ATCCTTCAAGGCCACGGTGCCGAGGCCGCTCAATTGGTCGTAGACAGCTCTAGCACCGCTTAAACGCACGTACGCGCTGTCCCCCGCGTTTTAACCGCCAAGGGGATTACTCCCTAGTCTCCAGGCACGTGTCAGATATATACATCCTGTGAT
# DNA 2: ATCACAGGATGTATATATCTGACACGTGCCTGGAGACTAGGGAGTAATCCCCTTGGCGGTTAAAACGCGGGGGACAGCGCGTACGTGCGTTTAAGCGGTGCTAGAGCTGTCTACGACCAATTGAGCGGCCTCGGCACCGTGGCCTTGAAGGAT
# modifications: reconstituted with mouse histones H2A, H2B, H3.3 and H4
# Biological target: NR5A2 wild type;histone octamer (Homo sapiens;, UniProt O00482;C0HKE1;Q6ZWY9;P84244;P62806 1-541;2-130;2-126;2-136;2-103, |)
# Experiment: SeEN-seq (EMSA of nucleosome library followed by sequencing); 0.8 uM human NR5A2; 20 mM Tris-HCl pH 7.5, 120 mM NaCl, 1 mM MgCl2, 10 uM ZnCl2, 1 mM DTT, 100 ug/ml BSA, room temperature, 30 min; 0.1 uM nucleosome library; high values mean tight binding
row,Binder,binding signal
1,B1,"1.52 log2 enrichment (bound/unbound, relative to Widom 601)"
2,B2,"1.08 log2 enrichment (bound/unbound, relative to Widom 601)"
3,B3,"1.02 log2 enrichment (bound/unbound, relative to Widom 601)"
4,B4,"1.09 log2 enrichment (bound/unbound, relative to Widom 601)"
5,B5,"1.7 log2 enrichment (bound/unbound, relative to Widom 601)"
6,B6,"1.35 log2 enrichment (bound/unbound, relative to Widom 601)"
7,B7,"5.2 log2 enrichment (bound/unbound, relative to Widom 601)"
8,B8,"8.13 log2 enrichment (bound/unbound, relative to Widom 601)"
9,B9,"7.13 log2 enrichment (bound/unbound, relative to Widom 601)"
10,B10,"7.68 log2 enrichment (bound/unbound, relative to Widom 601)"
11,B11,"1.96 log2 enrichment (bound/unbound, relative to Widom 601)"
12,B12,"6.9 log2 enrichment (bound/unbound, relative to Widom 601)"
13,B13,"1.81 log2 enrichment (bound/unbound, relative to Widom 601)"
14,B14,"0.706 log2 enrichment (bound/unbound, relative to Widom 601)"
15,B15,"6.62 log2 enrichment (bound/unbound, relative to Widom 601)"

# Biological target: mouse Nr5a2 wild type;histone octamer (Mus musculus;, UniProt P45448;C0HKE1;Q6ZWY9;P84244;P62806 1-560;2-130;2-126;2-136;2-103, |)
# Experiment: SeEN-seq (EMSA of nucleosome library followed by sequencing); 1.2 uM mouse Nr5a2; 20 mM Tris-HCl pH 7.5, 120 mM NaCl, 1 mM MgCl2, 10 uM ZnCl2, 1 mM DTT, 100 ug/ml BSA, room temperature, 30 min; 0.1 uM nucleosome library; high values mean tight binding
row,Binder,binding signal
1,B1,"1.81 log2 enrichment (bound/unbound, relative to Widom 601)"
2,B2,"1.08 log2 enrichment (bound/unbound, relative to Widom 601)"
3,B3,"0.698 log2 enrichment (bound/unbound, relative to Widom 601)"
4,B4,"1.09 log2 enrichment (bound/unbound, relative to Widom 601)"
5,B5,"2.1 log2 enrichment (bound/unbound, relative to Widom 601)"
6,B6,"1.28 log2 enrichment (bound/unbound, relative to Widom 601)"
7,B7,"3.67 log2 enrichment (bound/unbound, relative to Widom 601)"
8,B8,"5.56 log2 enrichment (bound/unbound, relative to Widom 601)"
9,B9,"5.66 log2 enrichment (bound/unbound, relative to Widom 601)"
10,B10,"5.73 log2 enrichment (bound/unbound, relative to Widom 601)"
11,B11,"1.98 log2 enrichment (bound/unbound, relative to Widom 601)"
12,B12,"5.78 log2 enrichment (bound/unbound, relative to Widom 601)"
13,B13,"2.16 log2 enrichment (bound/unbound, relative to Widom 601)"
14,B14,"0.642 log2 enrichment (bound/unbound, relative to Widom 601)"
15,B15,"5.04 log2 enrichment (bound/unbound, relative to Widom 601)"

# Reference: publication PMC11102866, “Nucleosome-bound NR5A2 structure reveals pioneer factor mechanism by DNA minor groove anchor competition”
